In PubChem BioAssay AID651768 (National Center for Advancing Translational Sciences (NCATS), 2012):
Screen size: about 360,000 compounds; about 1,700 (0.47%) were called active. Inconclusive results (about 2%) are left out. Calls follow the shape of the dose curve; as a rule, active = well fitted inhibition curve with a large enough effect; inconclusive = small, poorly fitted or top-dose-only effect; inactive = no such curve, though single readings can be large or run the other way. The sample as a whole holds a higher share of actives than the screen did.

target: Bifunctional 3'-5' exonuclease/ATP-dependent helicase WRN (Homo sapiens) (UniProt Q14191); experiment: qHTS for Inhibitors of WRN Helicase; details: WRN helicase unwinding, fluorescent forked duplex, kinetic; series mostly up to 114 µM; activity change, negative = inhibition: at the top concentration; also: nearly all actives have a fitted effect of over 55% in size
Excerpt: Inhibition of DNA repair is proposed as a strategy for combating cancer. Synthetic lethality is an approach that exploits preexisting DNA repair deficiencies in certain tumors to develop inhibitors of DNA repair pathways that compensate for the tumor-associated DNA repair deficiency. Because helicases play critical roles in the DNA damage response and in DNA repair, particularly in actively dividing and replicating cells, characterization of synthetic lethal relationships of DNA helicases may be of value in developing improved anticancer treatment strategies; moreover, small molecules that specifically target a given DNA helicase may be useful for understanding its role in cellular nucleic acid metabolism. The goal of this project is to identify small molecule, non-covalent chemical inhibitors of the Werner syndrome (WS) helicase (WRN), which plays an important role in cell proliferation, the replication stress response, and DNA repair. […] The WRN gene product that is defective in the chromosomal instability disorder has DNA helicase and exonuclease activities and interacts with a number of nuclear proteins to maintain genomic stability. We will employ an optimized high-throughput screening assay that utilizes a fluorescence intensity modulation scheme with a fluorophore and quencher positioned near one another within a duplex deoxyoligonucleotide that contains a single forked structure. After a high-throughput screen of the ~350,000-member Molecular Libraries Small Molecule Repository (MLSMR) collection, followed by data analysis and hit selection, a panel of confirmatory, as well as secondary and ternary, assays will be employed to identify high-confidence WRN inhibitors. Structure-activity relationships will be investigated for the top candidate inhibitor series through medchem expansion. These are the results of the primary screening campaign against the MLSMR. NIH Chemical Genomics Center [NCGC] NIH Molecular Libraries Probe Centers Network [MLPCN] MLPCN Grant: MH096530 Assay Submitter (PI): Robert Brosh, National Institute of Aging
Three muL of reagents (buffer in columns 3 and 4 as negative controls; WRN at 20 nM final concentration in columns 1 and 2 as positive controls; columns 5-48 as test reactions) will be dispensed into a 1536-well Greiner black plate via solenoid-valve based nanoliter dispensers. Compounds (23 nL each in columns 5-48) and control (23 nL each in column 2 as dose-response) will be transferred via a Kalypsys pintool equipped with a 1536-pin array. Plates will be incubated for 15 min at room temperature, and then 1 µL of substrate (100 nM forked duplex oligonucleotide and 2 mM ATP final concentrations) will be added to start reaction, and plate will be transferred into a ViewLux high-throughput CCD imager where reaction progress is measured in kinetic mode using standard red-fluorescence optics (excitation filter 525 nm, emission filter 598 nm).
% is scaled to controls: 0 for no effect and ±100 for the full control effect; potency is read from the fitted curve at half-maximal effect.

Sequence of Bifunctional 3'-5' exonuclease/ATP-dependent helicase WRN (Homo sapiens) (Q14191 whole entry, looked up): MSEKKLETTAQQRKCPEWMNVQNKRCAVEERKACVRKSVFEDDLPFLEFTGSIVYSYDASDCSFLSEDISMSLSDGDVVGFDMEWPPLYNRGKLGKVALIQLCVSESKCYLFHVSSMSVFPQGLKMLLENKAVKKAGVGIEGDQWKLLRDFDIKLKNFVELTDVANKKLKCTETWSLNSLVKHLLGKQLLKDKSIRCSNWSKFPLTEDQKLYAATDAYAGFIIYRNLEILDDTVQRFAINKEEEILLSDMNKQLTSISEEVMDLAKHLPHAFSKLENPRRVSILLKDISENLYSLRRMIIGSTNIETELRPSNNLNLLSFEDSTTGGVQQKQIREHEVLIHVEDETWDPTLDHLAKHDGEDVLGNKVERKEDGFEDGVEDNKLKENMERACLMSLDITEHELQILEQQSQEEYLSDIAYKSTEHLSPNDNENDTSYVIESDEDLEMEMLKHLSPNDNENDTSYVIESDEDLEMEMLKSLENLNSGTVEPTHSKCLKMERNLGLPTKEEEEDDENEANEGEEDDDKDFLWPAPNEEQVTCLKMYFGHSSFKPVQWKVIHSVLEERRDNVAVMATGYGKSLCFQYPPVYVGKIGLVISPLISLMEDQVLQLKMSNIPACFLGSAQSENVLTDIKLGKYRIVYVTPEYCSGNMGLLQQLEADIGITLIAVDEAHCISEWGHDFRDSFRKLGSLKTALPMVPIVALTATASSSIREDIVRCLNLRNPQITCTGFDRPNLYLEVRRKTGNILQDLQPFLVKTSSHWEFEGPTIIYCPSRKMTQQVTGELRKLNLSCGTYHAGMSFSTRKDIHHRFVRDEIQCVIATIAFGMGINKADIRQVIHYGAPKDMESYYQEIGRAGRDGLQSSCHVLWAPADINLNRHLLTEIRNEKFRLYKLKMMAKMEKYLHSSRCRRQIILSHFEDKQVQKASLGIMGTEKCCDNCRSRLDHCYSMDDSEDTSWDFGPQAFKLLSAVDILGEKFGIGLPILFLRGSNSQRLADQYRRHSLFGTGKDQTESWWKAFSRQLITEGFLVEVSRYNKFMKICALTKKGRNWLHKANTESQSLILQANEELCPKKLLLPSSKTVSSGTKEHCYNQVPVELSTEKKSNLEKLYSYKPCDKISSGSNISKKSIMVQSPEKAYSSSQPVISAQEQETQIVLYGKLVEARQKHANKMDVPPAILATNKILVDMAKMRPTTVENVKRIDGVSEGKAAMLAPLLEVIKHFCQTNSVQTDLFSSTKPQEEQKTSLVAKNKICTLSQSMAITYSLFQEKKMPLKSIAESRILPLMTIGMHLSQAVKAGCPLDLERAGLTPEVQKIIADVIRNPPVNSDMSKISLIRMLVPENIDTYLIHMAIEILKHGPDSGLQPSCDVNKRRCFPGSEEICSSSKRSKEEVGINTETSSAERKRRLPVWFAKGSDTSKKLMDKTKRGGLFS

Activity change, negative = inhibition, inactive:
O=C(C1CCN(CC2CCCCC2)CC1)N1CCCC1 -7.19%
CCc1nc2ccc(C(=O)NCc3ccc(OC)cc3)cn2c1N(CC)Cc1cccc(Br)c1 -8.24%
Cc1cccc(C)c1Nc1nnc(SCC(=O)NCCCN2CCCC2=O)s1 -7.98%
O=C(CNS(=O)(=O)c1ccc(Br)s1)NCc1ccc2c(c1)OCO2 4.96%
Nc1[nH]c(=S)nc2nc(-c3ccccc3)c(-c3ccccc3)nc12 -29.2%
CCCCN(CC)CCNC(=O)c1[nH]c(C)c(C(C)=O)c1C -4.24%
O=C1Nc2ccc(Br)cc2/C1=N/N=C/C1=C(N2CCOCC2)C(=C\c2ccccc2)/CC1 -6.34%
O=C1CC2(CCCCC2)Oc2ccc(OCC(=O)N3CCOCC3)cc21 -7.15%
CCOC(=O)N1CCC(N2Cc3cccc(C(=O)Nc4ccc(S(=O)(=O)N(CC)CC)cc4)c3C2=O)CC1 -22.4%
C#CCOCCOCCOCCNc1nc(N2CCN(C(=O)C(Cc3ccc(O)cc3)n3cc(C(N)CC(C)C)nn3)CC2)nc(N2CCN(C(=O)C(Cc3ccc(O)cc3)n3cc(C(N)C(C)CC)nn3)CC2)n1 (stereo not drawn) -5.12%
COc1ccc(NC(=O)C(c2ccncc2)n2c(=O)c(-c3cc4ccccc4[nH]3)nc3ccccc32)cc1 (stereo not drawn) -9.68%
CN(CC1CCCO1)S(=O)(=O)c1ccc(C(=O)Nc2ccc([N+](=O)[O-])cc2)cc1 (stereo not drawn) -34.3%
CC(NC(=O)C(=O)NN=C1CCC(C(C)(C)C)CC1)c1ccccc1 (stereo not drawn) -0.0663%
COc1ccc(C(C)=O)cc1COC(=O)Cn1cnc2ccccc2c1=O -5.02%
Cc1c(NC(=O)COC(=O)/C=C/c2cccc(F)c2)c(=O)n(-c2ccccc2)n1C 1.25%
COc1cccc(/C=N/NC(=O)C(=O)N2CCCC2)c1 -4.37%
O=C(c1cccnc1)N(Cc1ccccc1)C(=O)c1cccnc1 2.38%
CC1CCCC(NC(=O)c2cc(-c3ccncc3)nc3ccccc23)C1C (stereo not drawn) 1.59%
COC(=O)[C@@]12C[C@@H](CC(=O)NCCCCc3ccccc3)C(=O)N(Cc3ccccc3)C1=CCC(C)(C)C2 -4.01%
COc1ccc(Cn2c(=O)sc3ccccc32)cc1OC 1.12%
CCOC(=O)c1[nH]c2ccc(OC)cc2c1NC(=O)N1CCOCC1 -19.4%
CO/N=C/c1ccc(N2CCN(C(=O)c3cccc(Cl)c3)CC2)c([N+](=O)[O-])c1 -2.66%
CC(=O)Nc1cncc(-c2ccccc2CO)n1 -0.378%
COC(=O)[C@@]12C[C@@H](CC(=O)NCCCCc3ccccc3)C(=O)N(CCc3ccc(OC)c(OC)c3)C1=CCC(C)(C)C2 -4.17%
CC(C)C[C@H]1CNC(=S)N1C[C@H]1CCCN1C[C@H](Cc1ccc(O)cc1)N1C[C@H](Cc2ccc(O)cc2)N(CC2CCCCC2)C1=S -7.7%
CCC(=O)Nc1c(C)n[nH]c1C -26.6%
COc1cc(/C=C/C(=O)OCC(=O)NC(=O)NCc2ccccc2)ccc1OCC#N -4.86%
O=C(CSc1nnc(-c2ccncc2)o1)NCc1ccc(Cl)cc1 -4.04%
COc1ccc(NC(=O)c2cc(-c3cc(OC)c(OC)c(OC)c3)nc3ccccc23)c(OC)c1 1.58%
C#CCOCCOCCOCCNc1nc(N2CCOCC2)nc(N2CCN(C(=O)[C@H](Cc3ccc(O)cc3)n3cc(CCO)nn3)CC2)n1 2.23%
Cc1cc(Cl)ccc1C(=O)C1CCCN(C(=O)c2nonc2C)C1 (stereo not drawn) -10.6%
COC(=O)c1ccc(C(NC(=O)OCc2ccccc2)/C(C)=C/[C@@H](C)C(=O)NCc2ccc(OC)c(OC)c2)cc1 (stereo partly drawn) -4.93%
O=C(O)C1C2C=CC(C2)C1C(=O)N1CCN(CCO)CC1 (stereo not drawn) -16.9%
Cc1ccc(C(=O)NNC(=O)OC(C)(C)C)c(Cl)c1 -1.09%

Potency, active:
N#Cc1c(-c2cccs2)nc(SCC(=O)c2ccc(Br)cc2)[nH]c1=O 50.1 µM
C=C(C)C(=O)Nc1cccc(C2=NOC3(C2)C[C@H](C(N)=O)N(C(=O)C(c2ccccc2)c2ccccc2)C3)c1 (stereo partly drawn) 50.1 µM
COC(=O)c1ccc(NCc2cc(O)ccc2O)cc1 79.4 µM
Cn1sc(=O)c2cc(S(=O)(=O)NC3CC3)ccc21 44.7 µM
COC(=O)/C=C\C(=O)Nc1cccc([N+](=O)[O-])c1 28.2 µM
O=S(=O)(Nc1ccc(O)c2ccccc12)c1ccc(OC(F)(F)F)cc1 56.2 µM
Cc1ccc(Cc2cnc(N)s2)o1 44.7 µM
COc1ccc2[nH]c3c(C)c4cc[n+](C)cc4c(C)c3c2c1 22.4 µM
S=c1[nH]nc(-c2cc(-c3ccccc3)n[nH]2)n1/N=C/c1c2ccccc2cc2ccccc12 50.1 µM
